Source: PubChem BioAssay

test: binders of probe aFST on microarray, primary screen, stem cell growth factor project, biochemical, small-molecule microarray, fluorescence 635/667 (AID 1086); settings: higher = more signal;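 also: score merges 667 nm fluorescence with signal-to-noise of each printed compound spot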

Row | SMILES | composite z-score
1 | Cc1ccc(C2CC=C(C(=O)O)CN2S(=O)(=O)c2ccc(C)cc2)cc1 (centres undefined) | 0.374
2 | COc1ccc([Si](C)(C)[C@H]2[C@H](CC(=O)N3CCC[C@H]3CO)O[C@@]3(C(=O)N(Cc4cccc(N5C(=O)COc6ccccc65)c4)c4ccccc43)[C@@H]2C)cc1 | -0.0678
3 | CC(CCN1CCc2nc(-c3ccccc3)c(-c3ccccc3)cc2C1)=NOC[C@@H](C)[C@H](OCc1ccccc1)C(C)C | -0.32
4 | CN1C(=O)C2C(C1=O)C1C=C(CCCO)C2C(c2ccc(CN3CCCC3)cc2)N1C (centres undefined) | -0.424
5 | CCc1cc2c(nc1CC)CCN(CCC(C)=NO[C@@H](C)c1cc(-c3c(C)cc(C)cc3C)no1)C2 | -0.119
6 | CS(=O)(=O)CCOC(=O)C1=CC(CCCO)=CC(c2cccs2)N(Cc2cccc(OC(F)(F)F)c2)C=C1C(=O)OCCS(C)(=O)=O (centres undefined) | 0.425
7 | O=C1CCCC=C1C(O)CCOCc1ccccc1 (centres undefined) | -0.0364
8 | CC(C)=CCCC(C)=CCON=C1[C@H]2CCn3c(=O)n(Cc4cc5c(cc4Cl)OCO5)c(=O)n3[C@H]2[C@H](O)[C@@H]2O[C@H]12 | 0.661
9 | O=C1C2=CC[C@H]3C(=O)N(Cc4ccc5c(c4)OCO5)C(=O)[C@H]3[C@H]2[C@H](O)[C@@H]2O[C@H]12 | 0.407
10 | CO[C@@H]1COC(=O)CC=C[C@@H](C)[C@@H]2C=C[C@H](O)[C@@H](COC(=O)[C@H](C)NC(=O)CC=C[C@H]1C)O2 | 0.277
11 | COCCOC(=O)N1C(=O)[C@@]2(c3cc(C#CC4(O)CCCCCC4)ccc31)[C@H](c1ccc(OCCO)cc1)N1[C@H](c3ccccc3)[C@H](c3ccccc3)OC(=O)[C@H]1[C@@H]2C(=O)NC[C@H](O)c1ccccc1 | 0.29
12 | CCCCC(=C=CC[C@H](O)c1ccccc1OCCO)C[C@H](O)COCc1ccccc1 | 0.324
13 | C[C@@H]1C=CCC(=O)OC[C@H](C)C(=O)N2CCC[C@H]2C(=O)OC1 | 0.165
14 | CC(C)c1ccc(NN2C(C(O)c3ccc4c(c3)OCO4)C=CC3C(=O)N(c4ccccc4)C(=O)C32)cc1 (centres undefined) | 1.07
15 | COc1ccc(COC(=O)NN=C2C[C@@H](O)[C@@H](O)[C@@H]3[C@@H]4C(=O)N(c5ccc(F)cc5F)C(=O)[C@@H]4CC[C@@H]23)cc1 | 0.562
16 | C=C(/C(=C/C[C@@H](OC(=O)c1ccncc1)c1ccc(OCCO)cc1)c1cnc2ccccc2c1)C(C)C | 0.201
17 | Cn1c(=O)n2n(c1=O)[C@H]1[C@H](O)[C@@H]3O[C@@H]3C(=NOC[C@@H](O)COCc3ccco3)[C@H]1CC2 | 0.0036
18 | CCOC(=O)CCN1C(=O)[C@H]2[C@H]3[C@H](O)[C@H](O)CC(=NNC(=O)OCc4ccc(OC)cc4)[C@@H]3CC[C@H]2C1=O | 0.15
19 | CCCNC(=O)OC[C@H]1O[C@H](CCON=CC[C@@H]2C=C[C@H](OC(C)=O)[C@@H](COC(C)=O)O2)C=C[C@@H]1Oc1ccc(OC)cc1 | 0.014
20 | COC(=O)[C@H](C)NC(=O)CCC1CC(OC(=O)NCc2cccc3ccccc23)CC2(CCCC(COC(=O)NCCc3ccc(Cl)cc3)O2)O1 (some centres undefined) | 0.171
21 | COc1ccc(O[C@H]2C=C[C@@H](c3ccccc3)O[C@@H]2COC(=O)CCC(C)=NO[C@@H](C)c2cc(-c3c(C)cc(C)cc3C)no2)cc1 | -0.666
22 | CN(C)C(=O)[C@@]1(Cc2ccccc2)N=C(c2ccc(OCCCO)cc2)O[C@H]1c1ccccc1CN=[N+]=[N-] | 1.42
23 | COc1ccc(OC[C@H]2Cc3c(-c4ccccc4)nc4c(c3CO2)CN(CCOc2ccccc2)CC4)cc1 | 0.491
24 | COC(=O)C1=C(C)N(Cc2ccccc2)[C@]23O[C@](C(=O)OC)(C(=O)N2[C@@H]1c1ccccc1)[C@H]1CCOC(=O)[C@H]13 | 0.0592
25 | COC(=O)CC=C[C@@H](C)[C@@H](C=NO[C@@H](C)c1cc(-c2c(C)cc(C)cc2C)no1)OC | -0.358
26 | COc1ccc(O[C@H]2C=C[C@@H](c3ccccc3)O[C@@H]2COC(=O)CCC(C)=NO[C@H](C)c2cn([C@@H]3COC[C@H]3O)nn2)cc1 | 0.0701
27 | CC(C)=NOCc1cccc(-c2cc(-c3ccccc3)no2)c1 | 0.376
28 | CCCNC(=O)OC[C@H]1O[C@H](CCON=C2[C@H]3CCn4c(=O)n(-c5ccccc5)c(=O)n4[C@H]3[C@H](O)[C@@H]3O[C@H]23)C=C[C@@H]1Oc1ccc(OC)cc1 | 0.214
29 | CC[C@@H](c1ccccc1)n1c(=O)n2n(c1=O)[C@H]1[C@H](O)[C@@H]3O[C@@H]3C(=NOCC(C)C)[C@H]1CC2 | 0.0308
